Each structure is given as a SMILES string. Inconclusive results are not listed. Active and inactive are the calls of the source. Unless noted, calls follow the shape of the dose curve; as a rule, active = well fitted curve in the direction sought with a large enough effect; inconclusive = small, poorly fitted or top-dose-only effect, or another doubt; inactive = no such curve, though single readings can be large; an effect the other way counts as inactive or inconclusive.

The values that follow come from PubChem BioAssay (NCATS).

The target in assay [1] is Muscarinic acetylcholine receptor M1 (Rattus norvegicus) (UniProt P08482). The assay can be described thus: qHTS Assay for Antagonists of Acetylcholine Muscarinic M1 Receptor: Kinetic Measurement of Intracellular Calcium Response (AID 943).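 Also: Fluo-4 calcium signal as peak divided by basal fluorescence over 4 min; nearly all actives have a fitted effect of over 75% in size.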 Put shortly: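 Quantitative HTS in CHO-M1 (rat receptor) cells: 10 min compound exposure ahead of 100 nM carbachol, Fluo-4 fluorescence followed 4 min, value expressed as peak-to-basal ratio.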

A short description of assay [2]: Counterscreen for APE1 Inhibitors: Fluorescent Dye Displacement Validation Assay (AID 1707).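 Also: plate controls were ThO with dsDNA and no compound for no effect and ThO without dsDNA for full effect.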 In outline: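 Loss of Thiazole Orange fluorescence marks promiscuous DNA binders. The dye (250 nM) is mixed with 50 nM abasic-site dsDNA in pH7.5 Tris buffer containing MgCl2, then compounds are added and emission is read once.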
Assay [3] concerns the target Dual specificity protein kinase CLK4 (Homo sapiens) (UniProt Q9HAZ1). The assay can be described thus: qHTS Assay for Inhibitors of CDC-like Kinase 4 (ADP-Glo Assay) (AID 1771). Also: % is scaled to controls: 0 for no effect and ±100 for the full control effect; nearly all actives have a fitted effect of over 70% in size. Put shortly: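 In this ADP-Glo format, 1 uM ATP and 100 uM RS peptide served as substrates for 25 nM Clk4 in Mg2+/EGTA/DTT/Triton buffer; reactions ran 1 hr at room temperature before luminescent ADP quantification.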
In general terms: Quantitative high-throughput screening tests each substance at several concentrations.

Assay [4] is described as follows: Primary qHTS to identify inhibitors of SARS-CoV-2 cell entry (AID 1645846; calls by dose curve; also: nearly all actives have a fitted effect of over 45% in size). To be noted: SARS-CoV-2 pseudovirus cell entry assay, luminescence; activity change, negative = inhibition: at 57.1 µM (top of the series) unless noted. In outline: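 HEK293 cells stably expressing human ACE2, pre-treated 1 h with compound, then infected with MLV particles pseudotyped with Wuhan-Hu-1 spike (C-terminal 19-aa truncation). Luciferase luminescence after 48 h at 37 °C, normalised to spike PP and bald PP.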

For assay [5], the target named is Glutathione peroxidase 1 (Homo sapiens) (UniProt P07203). The assay is described as follows: Primary qHTS Assay for Inhibitors of Recombinant Selenoprotein Glutathione Peroxidase 1 (GPX1) (AID 1845191). Also: nearly all actives have a fitted effect of over 65% in size. In outline:
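NADPH consumption tracked by fluorescence at 340/450 nm between t=0 and t=15 min, room temperature. Final mix: 10 nM GPX1, 100 nM glutathione reductase, 1 mM GSH, 0.5 mM NADPH, 0.5 mM cumene hydroperoxide, 0.01% BSA; 30 min compound–enzyme preincubation.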

Assay [6] has as its target Phospholipid hydroperoxide glutathione peroxidase GPX4 (Homo sapiens) (UniProt P36969). The assay is described as follows: Primary qHTS Assay for Inhibitors of Recombinant Selenoprotein Glutathione Peroxidase 4 (GPX4) (AID 1845192). Also: % is scaled to controls: 0 for no effect and ±100 for the full control effect; nearly all actives have a fitted effect of over 65% in size. In outline:
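NADPH consumption followed by fluorescence at 340/450 nm, t=0 and after 15 min at room temperature. Reaction started with cumene hydroperoxide (0.5 mM final) after 30 min compound–GPX4 preincubation; final 200 nM GPX4, 100 nM GR, 1 mM GSH, 0.5 mM NADPH.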

Assay [7] can be described thus: Validation screen for small molecules that induce DNA re-replication in MCF 10A normal breast cells (AID 463097). Also: 0% is about no effect; nearly all actives have a fitted effect of over 60% in size. In outline:
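MCF 10A cells exposed to compound 48 hr at 37 C, 5% CO2, then Hoechst-stained 40 min. Laser-scanning imaging of nuclear DNA content (405 nm ex, 500-530 nm em); re-replication scored as rise in nuclei with elevated fluorescence intensity.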

Assay [8] in a line: Cell Viability - Mesenchymal (AID 546).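 Also: cells exposed to compound for 40 hours before reading; 0% = DMSO only and -100% = 100 µM tamoxifen.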 In outline: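 CellTiter-Glo luminescence (intracellular ATP, 20 min room temperature) after 40 hr compound exposure at 37 °C of 1000 glomerulus-derived human kidney mesenchymal cells/well; AC50 values obtained by fitting qHTS concentration-response data to the Hill equation.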
Assay [9] is described as follows: Cellular Toxicity (caspase-3) N2a (AID 665).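 Also: compound exposure lasted 16 h at 37 °C before readout.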 As to conditions: N2a cells, luminescence, normalized: DMSO 0%, 10 µM staurosporine 100%; at 92.2 µM (top of the series). In outline: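 Concentration-response qHTS: compound-induced caspase-3/7 luminescence in N2a cells (16 h, 37 °C), relative to DMSO and 10 uM staurosporine controls; AC50 obtained using the standard Hill equation.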

Assay [10] is described as follows: MultiTox-Fluor Cytotoxicity Assay - LYMP1-002 - Live Cells (AID 955).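 Also: cells exposed to compound for 16 hours; % is scaled to controls: 0 for no effect and ±100 for the full control effect.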 In outline: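 In this qHTS viability format, lymphoblastoid cells (LYMP1-002, human) received compound for 16 hr at 37 C. Fluorogenic GF-AFC cleavage by viable cells was detected at 405/510 nm after 1 h at room temperature.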
Assay [11] in a line: Cell Viability - LYMP2-013 (AID 970).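 Also: 0% = DMSO only and full inhibition = tetraoctylammonium bromide control; nearly all actives have a fitted effect of over 55% in size.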 Put shortly:
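In complete culture medium, human lymphoblastoid cells were dosed for 24 hr at 37 C, with tetraoctylammonium bromide (6.4pM to 92 uM) as positive control. Viability reflects luciferase-based ATP signal; AC50 derived from concentration-response curves.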

Assay [12] in a line: Cell Viability - LYMP2-014 (AID 983).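 Also: plate controls were DMSO only for no effect and 92 µM tetraoctylammonium bromide for full effect; nearly all actives have a fitted effect of over 50% in size.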 Put shortly:
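Quantitative HTS in lymphoblastoid cells: 24 hr compound exposure, then CellTiter-Glo ATP luminescence. Positive control was tetraoctylammonium bromide, 6.4pM to 92 uM.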

Assay [13] in a line: Cell Viability - LYMP2-016 (AID 984).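 Also: cells exposed to compound for 24 hours at 37 °C; % is scaled to controls: 0 for no effect and ±100 for the full control effect; nearly all actives have a fitted effect of over 55% in size.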 In outline: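 Human lymphoblastoid LYMP2-016 cells, 2500 per well, treated with compounds for 24 h at 37 C. Viability read as intracellular ATP by CellTiter-Glo luminescence after 30 min at room temperature; AC50 from Hill fits of concentration-response.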
Assay [14] in a line: Cell Viability - LYMP2-020 (AID 986).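 Also: plate controls were DMSO only for no effect and tetraoctylammonium bromide at 92 µM for full effect; nearly all actives have a fitted effect of over 55% in size.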 In outline: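 Cells at 2500 per well receive a 24 hr compound exposure at 37 C. Viability is measured as ATP-dependent luciferase luminescence, with AC50 modeled from qHTS concentration-response curves.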
The nature of assay [15]: Cell Viability - LYMP2-022 (AID 987).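 Also: 0% = DMSO alone and full effect = tetraoctylammonium bromide at 92 µM; nearly all actives have a fitted effect of over 55% in size.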 In outline:
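In this qHTS cytotoxicity screen, compound titrations were incubated 24 hr at 37 C with human lymphoblastoid cells in complete medium. Luciferase-based ATP luminescence provided the viability signal.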

Assay [16] in a line: Cell Viability - LYMP2-024 (AID 988).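 Also: plate controls were DMSO only for no effect and 92 µM tetraoctylammonium bromide for full effect; nearly all actives have a fitted effect of over 60% in size.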 In outline:
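Cells at 2500 per well received compound for 24 hr after a 5 hr settling period. Viability was scored by CellTiter-Glo luminescence, with AC50 from Hill fits.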

Assay [17] in a line: Cell Viability - LYMP2-026 (AID 989). Also: % is scaled to controls: 0 for no effect and ±100 for the full control effect; nearly all actives have a fitted effect of over 50% in size. In outline:
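Acute toxicity screen in complete culture medium, with 24 hr compound exposure at 37 C. Viability read as cellular ATP via luciferase reaction, with tetraoctylammonium bromide (6.4pM to 92 uM) as positive control.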

Assay [18] in a line: Cell Viability - LYMP1-002 - Assay at 40 hr (AID 994).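 Also: 0% = DMSO only and full inhibition = 92 µM tetraoctylammonium bromide; nearly all actives have a fitted effect of over 60% in size.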 Put shortly:
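Concentration-dependent ATP loss after 40 hr treatment at 37 C defined toxicity; AC50 values were obtained by fitting the standard Hill equation.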

Assay [19] deals with Retinoic acid receptor RXR-alpha (Homo sapiens) (UniProt P19793). The assay is described as follows: qHTS assay for small molecule agonists of retinoid X receptor alpha signaling (AID 588544; calls by dose curve;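 also: 0% = DMSO basal wells and 100% = reference agonist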).
Assay [20] is described as follows: qHTS assay for small molecule antagonists of the retinoid-related orphan receptor gamma (ROR-gamma) signaling pathway - cell viability counter screen (AID 720652; active = well fitted curve in the direction sought with a large enough effect in the repeat runs; an effect the other way counts as inactive or inconclusive;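 also: CHO reporter cells with doxycycline-induced ROR-gamma expression; compound exposure lasted 16 hr before ATP read; % is scaled to controls: 0 for no effect and ±100 for the full control effect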). Put shortly:
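ATP-based viability readout in the ROR-gamma reporter CHO cells after 16 hr compound exposure under doxycycline induction.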

Sequence of Glutathione peroxidase 1 (Homo sapiens) (P07203 whole entry, looked up): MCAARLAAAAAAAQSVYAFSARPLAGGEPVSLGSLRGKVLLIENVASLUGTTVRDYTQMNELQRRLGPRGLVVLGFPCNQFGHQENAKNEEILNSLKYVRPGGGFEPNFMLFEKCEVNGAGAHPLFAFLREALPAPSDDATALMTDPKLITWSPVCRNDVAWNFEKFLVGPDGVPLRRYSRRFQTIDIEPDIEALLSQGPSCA
Sequence of Muscarinic acetylcholine receptor M1 (Rattus norvegicus) (P08482 whole entry, looked up): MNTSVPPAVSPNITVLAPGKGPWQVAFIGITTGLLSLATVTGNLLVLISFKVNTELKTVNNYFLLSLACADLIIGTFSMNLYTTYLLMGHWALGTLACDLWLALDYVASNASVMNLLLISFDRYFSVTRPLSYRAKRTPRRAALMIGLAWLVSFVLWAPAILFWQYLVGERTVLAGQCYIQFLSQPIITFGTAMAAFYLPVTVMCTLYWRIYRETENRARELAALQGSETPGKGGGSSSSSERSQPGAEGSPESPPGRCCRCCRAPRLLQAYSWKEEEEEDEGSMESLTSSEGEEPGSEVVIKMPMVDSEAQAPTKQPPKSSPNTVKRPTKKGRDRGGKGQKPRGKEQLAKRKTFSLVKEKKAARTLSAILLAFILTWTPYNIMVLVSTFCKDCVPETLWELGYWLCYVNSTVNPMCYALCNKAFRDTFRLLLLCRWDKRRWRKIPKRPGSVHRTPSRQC
Sequence of Retinoic acid receptor RXR-alpha (Homo sapiens) (P19793 whole entry, looked up): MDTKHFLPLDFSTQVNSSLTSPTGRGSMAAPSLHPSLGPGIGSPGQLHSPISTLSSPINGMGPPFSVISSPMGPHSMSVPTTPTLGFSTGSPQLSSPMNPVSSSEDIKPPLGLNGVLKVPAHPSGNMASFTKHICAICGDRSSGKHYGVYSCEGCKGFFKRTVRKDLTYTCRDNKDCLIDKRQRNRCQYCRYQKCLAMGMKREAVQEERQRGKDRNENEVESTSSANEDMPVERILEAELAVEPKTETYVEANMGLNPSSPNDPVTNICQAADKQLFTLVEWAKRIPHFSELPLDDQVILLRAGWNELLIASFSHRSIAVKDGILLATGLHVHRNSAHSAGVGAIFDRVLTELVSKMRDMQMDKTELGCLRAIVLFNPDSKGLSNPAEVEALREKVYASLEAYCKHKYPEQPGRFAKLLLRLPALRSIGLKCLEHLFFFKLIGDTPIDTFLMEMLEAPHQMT
Sequence of Dual specificity protein kinase CLK4 (Homo sapiens) (Q9HAZ1 whole entry, looked up): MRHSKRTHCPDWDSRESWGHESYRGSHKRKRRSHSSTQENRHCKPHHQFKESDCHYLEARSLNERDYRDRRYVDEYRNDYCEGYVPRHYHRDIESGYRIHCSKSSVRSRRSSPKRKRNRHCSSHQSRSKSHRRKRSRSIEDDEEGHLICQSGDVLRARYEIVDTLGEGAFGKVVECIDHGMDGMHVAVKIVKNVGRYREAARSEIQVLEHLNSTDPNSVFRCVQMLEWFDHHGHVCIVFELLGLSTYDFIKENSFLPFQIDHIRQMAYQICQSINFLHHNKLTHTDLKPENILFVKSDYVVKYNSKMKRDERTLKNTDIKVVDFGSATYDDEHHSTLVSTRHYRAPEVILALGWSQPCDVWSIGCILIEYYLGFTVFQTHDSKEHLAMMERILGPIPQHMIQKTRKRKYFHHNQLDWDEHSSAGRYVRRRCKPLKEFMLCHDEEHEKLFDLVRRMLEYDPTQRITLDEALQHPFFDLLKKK
Sequence of Phospholipid hydroperoxide glutathione peroxidase GPX4 (Homo sapiens) (P36969 whole entry, looked up): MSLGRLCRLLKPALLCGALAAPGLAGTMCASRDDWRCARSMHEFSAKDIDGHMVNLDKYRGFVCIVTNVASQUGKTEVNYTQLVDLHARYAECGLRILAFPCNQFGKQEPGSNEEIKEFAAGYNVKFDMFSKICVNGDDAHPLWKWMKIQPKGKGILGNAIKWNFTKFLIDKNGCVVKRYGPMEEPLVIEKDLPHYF

Take `N#C/C(=C\c1ccc(O)c(O)c1)C(N)=S`: the Potency entry in assay [1] was “inactive”.
In the case of `C=CCN1CCc2cccc3c2C1Cc1ccc(O)c(O)c1-3` (configuration not stated), the compound was classed as inactive in assay [2].
For `CN1CCN(c2ncc3ncc(=O)n(C)c3n2)CC1`, the compound was classed as inactive in assay [3].
For the compound `O=C(O)C1=CCCN(CCOC(c2ccc(C(F)(F)F)cc2)c2ccc(C(F)(F)F)cc2)C1`, the activity change, negative = inhibition in [4] is -6.97%. For the same compound, the Potency entry in [5] and in [6] was “inactive” throughout.
For the compound `CCCN1CCc2cc(O)cc3c2C1Cc1ccc(O)c(O)c1-3` (configuration not stated), the Potency entry in assay [7] was “inactive”.
Consider `C/C=C/c1ccc2c(c1)OCO2`, for which the result in assay [8] and in assay [10] was inactive. Moreover, the caspase-3 activation in assay [9] was 0.0142% (inactive). Also, the Potency result in assay [11], in [12], in assay [13], in assay [14], in assay [15] and in [16] was “inactive” throughout. For the same compound, the Potency result in assay [17], in assay [18], in assay [19] and in assay [20] was “inactive” in each case.
`C=CCc1ccc2c(c1)OCO2`: the Potency result in assay [12], in assay [13], in assay [14], in assay [15], in assay [16] and in assay [17] was “inactive” in each case. The Potency result in assay [18] is “inactive”.
